Screens deposited in PubChem BioAssay by National Center for Advancing Translational Sciences (NCATS).
Caspase-7 inhib = qHTS Assay for Allosteric/Competitive Inhibitors of Caspase-7. P55210. Potency, µM (titrated, usually from 57.5 µM), without a hit: at the highest dose activity change, negative = inhibition, hits mostly inhibitors. recombinant caspase-7, Ac-DEVD-AFC fluorescence rate. 0.02% of 75,000 active; active means well fitted inhibition curve with a large enough effect in the main read-out, with a control signal flat, not every such curve was filed as active; inconclusive means small, poorly fitted or top-dose-only effect, or a change in a side signal; further: % of control where 0% means no effect
Caspase-1 inhib = qHTS Assay for Allosteric/Competitive Inhibitors of Caspase-1; 0.03% of 75,000 active; AID 900, 2007; Caspase-1 enzyme, Ac-WEHD-AFC fluorogenic rate; Potency, µM (doses to about 57.5 µM), for inactives: at the top dose activity change, negative = inhibition, actives largely listed as inhibitors;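 further: plate controls were vehicle for no effect and no substrate for full effect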
FLuc inh = qHTS Assay for Inhibitors of Firefly Luciferase; 2.2% of 72,000 active; purified firefly luciferase, luminescence, 8 min; Luciferin 4-monooxygenase (Photinus pyralis), P08659; Potency, µM (top dose mostly 57.1 µM), inactives show top-dose activity change, negative = inhibition, usual class: inhibitors; further: on the % scale 0 is the no-effect control and ±100 the full control effect; nearly all actives have a fitted effect of over 40% in size
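Firefly luciferase (PKLight detection mix) with 10 uM ATP in pH 7.2 imidazole buffer (KCl, MgCl2, Tween 20, BSA). Compounds tested across a concentration series (qHTS). Luminescence read after 8 min at ambient temperature.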
p53ts 39C tox = qHTS Screen for Compounds that Selectively Target Cancer Cells with p53 Mutations: Cytotoxicity of p53ts Cells at the Nonpermissive Temperature | 1.5% of 130,000 active | H1299-p53A138V viability at 39C, ATP luminescence, 24 h | Potency, µM (highest dose often 46.1 µM), for inactives: at the highest dose activity change, negative = cell killing, usual class: cytotoxic | AID 902, 2007; further: on the % scale 0 is the no-effect control and ±100 the full control effect; nearly all actives have a fitted effect of over 55% in size
IkB sig inh = IkB Signaling; ABC-DLBCL IkBa-CBG/CBR dual luciferase ratio, 4 h; response scale: scaled: untreated 0%, proteasome inhibitor 100%; Potency, µM (series often up to 57.1 µM), inactives show top-dose IkBa stabilization activation; 0.04% of 110,000 active; AID 445, 2006; active means well fitted curve in the direction sought with a large enough effect in the signal ratio, not every such curve was filed as active; inconclusive means small, poorly fitted or top-dose-only effect, or a change in a side signal; the % refers to the signal ratio;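 further: the direction sought is a rising ratio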
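In this assay, an IκBα–CBG68 fusion accumulates when IKK-driven degradation is blocked; native CBR normalizes for cell number. OCI-Ly3 cells were treated 4 h with compound and doxycycline, then green and red light read after Chroma-Glo addition.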
p53ts 32C kill = qHTS Screen for Compounds that Selectively Target Cancer Cells with p53 Mutations: Cytotoxicity of p53ts Cells at the Permissive Temperature. Potency, µM (series often up to 46.1 µM), inactives show top-dose activity change, negative = cytotoxicity, usual class: cytotoxic. H1299-p53A138V at 32C, ATP luminescence viability, 24 h. 0.93% of 130,000 active;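 further: 0% = DMSO and -100% = full killing by reference compound; nearly all actives have a fitted effect of over 55% in size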
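Cells: H1299 p53ts (A138V), 600/well, pre-incubated 16–30 h at 37C. Cpd up to 46 uM, 24 h, 32C. Readout: ATPlite luminescence, 20 min RT. Normalization: DMSO vs tamoxifen 100 uM. AC50 by Hill equation.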
An asterisk follows results filed as active; ? = inconclusive; . = not tested or not shown; ! = a repeat was not active; [ ] = another dose, or the depositor's remark. An excerpt weighted towards active compounds, which were near 2.5% of everything screened. Unless noted, the call rests on the fitted dose curve; in most records, active means well fitted curve in the direction sought with a large enough effect; inconclusive means small, poorly fitted or top-dose-only effect, or another doubt; inactive means no such curve, though single readings can be large; an effect the other way counts as inactive or inconclusive. Potency means the concentration at half of the fitted maximal effect.

SMILES	Caspase-7 inhib	Caspase-1 inhib	FLuc inh	p53ts 39C tox	IkB sig inh	p53ts 32C kill
Cc1ccc(OCCSc2nc3ccc(NC(=O)COc4ccc(F)cc4)cc3s2)cc1	.	.	.	10µM*	-2.9%	-0.1%
CN1CCN(CCC=C2c3ccccc3Sc3ccc(S(=O)(=O)N(C)C)cc32)CC1	-5.7%	-2.3%	3.0%	15.8µM*!	-9.4%	-29.8%
CCN1CCc2c(C#N)c(N3CCOCC3)nc(NCCO)c2C1	.	.	-1.4%[25.5 µM]	.	.	.
COc1cc(OC)cc(C(=O)N2CCN(C(=O)COc3ccc4ccccc4c3)CC2)c1	-5.9%	0.9%	10µM*	?	0.8%	?
COc1cc(/C=C/C(=O)N2CCCCC2=O)cc(OC)c1OC	2.3%	-3.2%	.	12.6µM*	.	12.6µM*
COc1ccc(C(=O)NCc2nnc(SCC(=O)N3CCc4ccccc43)o2)cc1OC	0.0%	2.3%	0.6%	-2.7%	-1.4%	6.3%
CCc1ccc(NC(=O)Cn2c(=O)n(-c3ccc(OC)cc3)c(=O)c3ccc(C(=O)NCc4ccc(C)cc4)cc32)cc1	.	.	.	3.16µM*	1.3%	10µM*
CCc1ccc2nc(N3CCC(C(=O)O)CC3)sc2c1	.	.	.	6.31µM*	?	6.31µM*
N#Cc1c(/N=C/c2cccs2)sc2c1CCCCC2	2.7%	-3.3%	2µM*	10µM*	6.2%	7.94µM*
COc1ccc2c(c1)sc(N)[n+]2Cc1cc(C)cc2cccnc12	.	.	.	11.2µM*	.	-8.5%
CC1CCN(c2nn3c(=O)c(C(=O)NCCCOC(C)C)cnc3s2)CC1	.	.	.	30.0%	-3.6%	3.0%
O=C(CN1C(=O)CSC1=O)Nc1ccc(N2CCOCC2)cc1	-0.5%	0.3%	-3.9%	-11.4%	-0.8%	-2.0%
COc1ccc(CCN(C(=O)c2cccc(F)c2)C2CC(=O)N(c3ccccc3)C2=O)cc1 (configuration not stated)	.	.	.	-5.0%	.	-5.1%
Cc1ccc(NC(=O)Nc2ccc(F)cc2)nc1	-0.9%	-4.9%	-25.8%	0.0%	?	-11.5%
Cc1ccc(-c2cc(C(=O)Nc3cccnc3)c3ccccc3n2)o1	?	.	7.94µM*	-11.0%	22.2%	-16.6%
COc1cc(NS(=O)(=O)c2cc(Br)cc3c2N(C(=O)C2CC2)CC3)cc(OC)c1	.	.	.	12.6µM*	1.3%	10µM*
Cc1ccc(C(=O)Nc2ccc(Cl)cn2)cc1	-0.5%	0.4%	6.31µM*	?	?	7.94µM*
CCN1C(=O)CC(C(=O)Nc2ccc(F)cc2)SC1=Nc1cccc(OC)c1 (configuration not stated)	-5.5%	-1.7%	-0.3%	-14.4%	?	-8.7%
CC1(O)C(=O)C=C2C=C(CCCCOCc3ccccc3)OC=C2C1=O (configuration not stated)	-11.7%[11.5 µM]	-6.0%[11.5 µM]	.	13.1%[9.22 µM]	.	0.3%[9.22 µM]
O=S(=O)(NCCNC/C=C\c1ccc(Br)cc1)c1cccc2cnccc12	0.6%	-0.4%	0.7%	15.8µM*	-3.6%	?
CCOC(=O)c1ccc(NC(=O)c2ccc(C)c(S(=O)(=O)N3CCOCC3)c2)cc1	-0.8%	-2.7%	-1.6%	?	?	15.8µM*
O=S(=O)(c1cccc(Cl)c1)n1c(/C=C/c2ccccc2Cl)nc2ccccc21	.	.	.	1µM*	5.6%	1.26µM*
CC1(COc2ccc(C[C@H]3SC(=O)NC3=O)cc2)CCCCC1	-1.0%	-0.1%	-18.1%	39.8µM*	?	?
COCCCNC(=O)c1ccc(CSc2nc3cccnc3n2Cc2ccc(OC)cc2)cc1	.	.	.	.	.	-11.3%
O=C(CSc1nnnn1C1CCCC1)Nc1ccc2c(c1)OCO2	7.1%	0.9%	1.7%	-15.0%	-0.5%	0.0%
SMILES	Caspase-7 inhib	Caspase-1 inhib	FLuc inh	p53ts 39C tox	IkB sig inh	p53ts 32C kill
Cc1nc2ccn(Cc3cccnc3)c(=O)c2cc1C(=O)Nc1ccc(OC(F)(F)F)cc1	.	.	.	-20.2%	?	-2.2%
Cc1cccc(Cn2c(CN3CCC(C(=O)NC(C)C)CC3)cc3ccccc32)c1	.	.	.	-19.1%	?	-3.4%
COc1ccc(-c2ccc(SCC(=O)N3CCOCC3)nn2)cc1	-0.8%	1.7%	12.6µM*	?	2.4%	?
CC(C)N(CCC(=O)c1ccc2ccccc2c1)Cc1ccccc1	-1.0%	0.3%	-1.1%	31.6µM*	?	20µM*
c1ccc2c(c1)CCCN2Cc1nnnn1CC1CCCO1 (configuration not stated)	-29.0%	?	0.7%	-9.8%	-1.7%	4.5%
CCCOc1ccc(-c2nc(N3CCC(C)CC3)c3ccccc3n2)cc1	.	.	.	29.4%	3.8%	15.9%
O=C1C(C=NCc2cccnc2)=C(O)c2ccccc21	0.7%	-3.0%	10µM*	-20.8%	3.9%	?
CCOC(=O)c1ccc(NC(=O)N2CCc3ccccc32)cc1	-0.2%	-2.3%	3.98µM*	?	6.6%	?
COc1ccc(N2CCN(C(=O)c3ccc(CNc4c(N5CCOCC5)c(=O)c4=O)cc3)CC2)cc1	1.0%	-0.6%	1.7%	-0.7%	-1.0%	6.5%
CCN(CC)S(=O)(=O)c1cc(C(=O)NC2CCCCC2)ccc1C	0.8%	-0.4%	12.6µM*	?	2.3%	?
CCOC(=O)Cn1nc(-c2ccc(C)cc2)ccc1=O	0.5%	-2.0%	-3.2%	-8.0%	-3.8%	1.5%
CCc1ccc2nc(N3CCN(C(=O)C4CC4)CC3)sc2c1	.	.	.	-24.1%	-2.3%	5.0%
CN(C)c1ccc(C(CNS(=O)(=O)c2ccccc2)N2CCc3ccccc32)cc1 (configuration not stated)	.	.	.	-13.5%	1.9%	9.2%
CCN(CC)CCOC(=O)c1ccc(NC(=O)c2cc3c(s2)-c2ccccc2OC3)cc1	.	.	.	15.8µM*	?	?
O=C(Nc1ccc(OC(=O)c2ccco2)cc1)c1ccco1	-0.3%	1.2%	12.6µM*	-0.2%	-0.1%	1.1%
COc1ccc(-c2nc(-c3ccc(NC(=O)c4ccc(Br)o4)cc3)no2)cc1OC	-0.7%	-0.4%	-6.9%	12.6µM*	0.7%	?
CCOc1ccc(CNS(=O)(=O)c2ccc3c(c2)CC(C)N3C(C)=O)cc1OC (configuration not stated)	.	.	.	.	.	-12.0%
O=C(NCCc1ccccc1Cl)c1ccc2c(c1)nc1n2CCCCC1	.	.	.	2.51µM*	?	3.98µM*
CCOC(=O)c1sc(NC(=O)c2ccc(Br)o2)cc1C	-3.8%	-9.9%	5.01µM*	?	6.1%	?
